Reference: PubChem BioAssay AID485364 (National Center for Advancing Translational Sciences (NCATS), 2010)
In all, about 360,000 compounds went through this assay and about 11,000 (3.1%) were called active. Another 4% or so got no clear call; they are omitted. Many of the other results were omitted from the sample, so actives are more common in it than they were. Values without a mark were called inactive. Calls follow the shape of the dose curve; as a rule, active = well fitted inhibition curve with a large enough effect; inconclusive = small, poorly fitted or top-dose-only effect; inactive = no such curve, though single readings can be large or run the other way.

Each compound was assayed against Schistosoma mansoni thioredoxin glutathione reductase (TGR) (UniProt Q962Y6) (assay: qHTS Assay for the Inhibitors of Schistosoma Mansoni Peroxiredoxins). Conditions: purified TGR, DTNB reduction, TNB absorbance 405 nm; series mostly up to 114 µM; activity change, negative = inhibition: at the top concentration.
In short: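 TGR 20 nM + NADPH 100 uM (dispensed conc.), cpd preinc 15 min RT; start with NADPH (500 uM addition) then DTNB (15 mM addition). Kinetic TNB absorbance, 405 nm filter. Four-parameter Hill fit across titration.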
% is scaled to controls: 0 for no effect and ±100 for the full control effect; potency is read from the fitted curve at half-maximal effect.
Also: nearly all actives have a fitted effect of over 60% in size.

`CCOC(=O)c1ccc(NC(=O)CCn2c(=O)oc3ccccc32)cc1` was tested, and the Potency was “inactive”.
With `CCOC(=O)c1ccc(NC(=O)CCn2cnnn2)cc1` the Potency was 89.1 µM (active).
With `COc1ccc2c(c1OC)C(=O)OC2c1c(O)nc(SC)n(-c2ccccc2)c1=O` (stereo unspecified) the Potency was 7.94 µM (active).
With `COC1=C(N2CCOCC2)C(=O)c2ccccc2C1=O` the Potency was 17.8 µM (active).
In the case of `O=C(CCl)Nc1ccc(Sc2ccc(NC(=O)CCl)cc2)cc1`, the Potency was 2.82 µM (active).
With `CC(=O)c1cc(-c2ccccc2)[nH]c1N1CCCC1` the Potency was 50.1 µM (active).
With `CC(=O)c1cc(-c2ccccc2)n(CC(=O)NC2CCCCC2)c1C` the Potency was “inactive”.
For `CCCC(O)(CCC)C(=O)NN(C(=O)CCl)c1cccc(C)c1`, the Potency was 25.1 µM (active).
In the case of `CCCCC(O)(CCCC)C(=O)NN(C(=O)CCl)c1ccccc1`, the Potency was 8.91 µM (active).
For `O=C(/C=C\NCC(=O)c1ccccc1)c1ccccc1`, the Potency was 28.2 µM (active).
`CCOC(=O)C(=CNNc1ccsc1C(=O)OC)C(=O)OCC` was tested, and the Potency was 20 µM (active).
`COC(=O)C1=C(C)NC2=C(C(=O)c3ccccc32)C1c1ccc(-c2ccc(C(=O)O)cc2)o1` (stereo unspecified) was tested, and the Potency was 20 µM (active).
For `Cc1ccn(C(CC(=O)c2ccc(Br)cc2)C(=O)O)n1` (stereo unspecified), the Potency was 8.91 µM (active).
With `CCOC(=O)c1cc2n(c1N)-c1ccccc1C2=O` the Potency was 31.6 µM (active).

Going from `CCOc1ccccc1NC(=O)CCn1cnnn1` to `CCOC(=O)c1cc(-c2ccccc2)n(CCC(=O)Nc2ccccc2CC)c1C`, the “activity change, negative = inhibition” value rises from -2.07% to 9.85%.

First: CCN(CC)CCNC(=O)c1cc2c(=O)oc3ccc(C)cc3c2s1
Second: CCOCCCNC(=O)c1c(NC(=O)Cc2coc3ccc(C)cc23)sc2c1CCC2
The “activity change, negative = inhibition” value of the first is lower: 11.6% for the first, 54% for the second.

First: CCc1ccc(NC(=O)c2cc(S(=O)(=O)N3CCCC(C)C3)cn2C)cc1 (stereo unspecified)
Second: CC(=O)N1CCCc2cc(S(=O)(=O)N3CCC(C(=O)NCc4ccc(F)cc4)CC3)ccc21
The “activity change, negative = inhibition” value of the first is lower: -0.776% for the first, 1.32% for the second.

Compared with `COc1ccc(CNC(=O)c2ccc(NC(=O)N3CC4CCCN4c4ccccc43)cc2)cc1` (stereo unspecified), `COc1ccc(Cc2nc3ccc(C(=O)NCc4ccccc4C)cc3o2)cc1` is higher in “activity change, negative = inhibition” value: -14.3% for the first, 3.84% for the second.

First: CSc1nc2ccc(C)cc2c(=O)n1-c1cccnc1
Second: COc1ccc(-n2c(SC)nc(O)cc2=O)cc1
The “activity change, negative = inhibition” value of the first is higher: 23.6% for the first, -1.27% for the second.

First: COc1ccc(Nc2ncc(C(=O)Nc3cc(C)ccc3OC)c3ccccc23)cc1
Second: COC(=O)c1ccccc1NC(=O)c1ccc(COc2ccccc2Cl)o1
The “activity change, negative = inhibition” value of the first is lower: -2.37% for the first, 4.06% for the second.

Going from `CCN1CCN(CCCNC(=O)c2cnn(-c3ccc(C)cc3C)c2C2CCN(C(=O)OC(C)(C)C)CC2)CC1` to `Cc1ccc(C)c(N2CCN(S(=O)(=O)c3ccc4c(c3)C(C(C)C)C(=O)N4)CC2)c1` (stereo unspecified), the “activity change, negative = inhibition” value rises from 6.79% to 7.18%.

Compared with `O=C1C(Cl)=C(N2CCOCC2)C(=O)N1c1ccccc1`, `O=C1c2ccccc2-c2ncnc3c(N4CCOCC4)cc(N4CCOCC4)c1c23` is lower in “activity change, negative = inhibition” value: 62.2% for the first, 0.658% for the second.

Going from `CCCS(=O)(=O)N1CCC(n2c(C(F)(F)F)nc3cccnc32)CC1` to `Cc1ccc(-n2ncc3c(=O)n(Cc4cccc(C(F)(F)F)c4)cnc32)cc1C`, the “activity change, negative = inhibition” value rises from -6.19% to -1.38%.

Compared with `COc1ccccc1-c1cc2nc(C)c(CCC(=O)O)c(C)n2n1`, `CCOC(=O)Cn1c(=O)n(-c2ccccc2OC)c2nc(-c3cccc(F)c3)nc(C(N)=O)c21` is higher in “activity change, negative = inhibition” value: -1.61% for the first, 0.122% for the second.

First: CC(C)(CCl)C(=O)Nc1ccc(Sc2ccc(F)cc2)cc1
Second: O=C(Nc1ccc(Sc2ccc(Br)cc2)cc1)c1ccco1
The “activity change, negative = inhibition” value of the first is lower: 0% for the first, 7.73% for the second.

Going from `COc1ccc(-n2c(SC)nc3sc4c(c3c2=O)CCN(C(C)=O)C4)cc1` to `COc1ccc(C(=O)Nc2cccc(C(=O)OCc3cc(=O)n4c5c(sc4n3)CCCC5)c2)cc1`, the “activity change, negative = inhibition” value falls from 7.25% to 3.52%.

Going from `Cc1cccc(-c2nnc(SCC(=O)N3CCCc4ccccc43)o2)c1` to `Cc1cccc(N(Cc2ccccc2)C(=O)c2ccccc2F)c1`, the “activity change, negative = inhibition” value falls from 0.677% to -1.12%.

First: CCOc1ccc(NC(=O)C(=O)NCCc2csc3nc(-c4ccccc4F)nn23)cc1
Second: CCCC(=O)Nc1ccc(NC(=O)c2sc3ccccc3c2Cl)cc1
The “activity change, negative = inhibition” value of the first is higher: -0.856% for the first, -17.3% for the second.

Going from `O=c1cc(-c2ccccc2)nc(N2CCCCC2)[nH]1` to `O=C(Nc1ccccc1Cl)N1CCC(CN2CCCC2)CC1`, the “activity change, negative = inhibition” value falls from 0% to -14.6%.

Going from `Oc1ccccc1-c1nc(/C=C/c2ccc(F)cc2)no1` to `O=C(/C=C/NCc1ccc(F)cc1)c1ccccc1`, the “activity change, negative = inhibition” value rises from 0.232% to 4.49%.

First: COC(=O)N(NC(=O)C(O)(C(C)C)C(C)C)c1ccccc1
Second: CC(C)(O)C(=O)NN(C(=O)c1ccccc1)c1cccc(Br)c1
The “activity change, negative = inhibition” value of the first is lower: -2.07% for the first, 1.33% for the second.

First: CCC(C)NC(=O)CCCc1ccccc1 (stereo unspecified)
Second: CC(C)NC(=O)c1nn(-c2ccccc2F)nc1CO
The “activity change, negative = inhibition” value of the first is lower: 0.801% for the first, 8.65% for the second.

First: CCC(=O)N1c2ccccc2CC1C(=O)N1CCN(c2ccccc2)CC1 (stereo unspecified)
Second: O=C(/C=C/NNC(=O)c1cccc(Br)c1)c1ccccc1
The “activity change, negative = inhibition” value of the first is lower: -1.62% for the first, 0% for the second.

First: COc1ccccc1CNC(=O)C(Cc1ccccc1)NS(=O)(=O)c1ccc2c(c1)oc(=O)n2C (stereo unspecified)
Second: CCOC(=O)c1ccccc1CN1C(=O)c2ccccc2S1(=O)=O
The “activity change, negative = inhibition” value of the first is higher: 0.69% for the first, -0.286% for the second.

Going from `CCOc1ccccc1C(=O)NC1(C(F)(F)F)C(=O)Nc2c1c(=O)[nH]c(=O)n2-c1ccc(F)cc1` (stereo unspecified) to `CCOc1cc(C2C(C(=O)OC)=C(C)NC3=C2C(=O)c2ccccc23)ccc1O` (stereo unspecified), the “activity change, negative = inhibition” value falls from 8.33% to 4.85%.

Compared with `COc1cc(NC(=O)CSc2nc3nc(C)c(Cc4ccc(C)cc4)c(C)n3n2)cc(OC)c1OC`, `Cc1cc(C)c2c(=O)[nH]c(SCC(=O)Nc3ccc(Br)cc3)nc2n1` is lower in “activity change, negative = inhibition” value: 3.82% for the first, -17.4% for the second.

Compared with `COc1ccc(NC(=O)C2CCCN(S(=O)(=O)c3c(C)[nH]c(=O)[nH]c3=O)C2)c(OC)c1` (stereo unspecified), `COC(=O)c1sccc1NN1C(=O)c2ccccc2C1=O` is lower in “activity change, negative = inhibition” value: 0.241% for the first, -0.191% for the second.

First: COC(=O)c1sccc1NC(=O)CCC1CCCC1
Second: Cc1ccc(NC(=O)CCC(=O)c2ccc(Br)cc2)cc1
The “activity change, negative = inhibition” value of the first is higher: 0.189% for the first, -8.2% for the second.

First: O=C(CCCCn1c(=O)c2ccccc2n(CC(=O)Nc2cccc(C(F)(F)F)c2)c1=O)NCc1ccc2c(c1)OCO2
Second: COc1cccc(CNC(=O)CCc2nc(-c3ccc(C)cc3)no2)c1
The “activity change, negative = inhibition” value of the first is lower: -1.07% for the first, 18.6% for the second.

Going from `CCOC(=O)c1ccc(-c2ccc(C(=O)Nc3cccnc3)o2)cc1` to `CCOC(=O)c1cc2c(=O)n3ccccc3nc2n(CC2CCCO2)c1=NC(=O)c1ccccc1Br` (stereo unspecified), the “activity change, negative = inhibition” value rises from 0% to 4.51%.
